Results: PubChem BioAssay AID1259415 (National Center for Advancing Translational Sciences (NCATS), 2018)
Values joined by “and” are separate entries in the source; they are usually repeats but may differ in a detail not shown here. Identical values can stand only once. Among all 410,000 compounds or so, about 18,000 (4.4%) were called active. About 7% were inconclusive and are not listed. No stated cut-off is given here; in the data, active means activity change below about -60%; inconclusive means no clear call, values can overlap the other calls; inactive means above about -39%. Many of the other results were omitted from the sample, so actives are more common in it than they were. Where a structure was tested more than once in an assay, its records may differ in their call.

Assay: qHTS Assay for inhibitors of the human cytomegalovirus (HCMV)
Conditions: HFF cells, HCMV-luciferase reporter, 72 h; at 57.5 µM; stronger effect = lower value
Summary of the method: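 Compounds were evaluated in HFFs infected with an HCMV luciferase reporter virus (MOI 1 PFU/cell). Luciferase in lysates collected 72 h post infection served as the replication measure.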
On the % scale 0 is the no-effect control and ±100 the full control effect.

Compound | activity change, negative = inhibition
Cc1cccc(CS(=O)(=O)c2ncc(Cl)c(C(=O)Nc3ccc(F)cc3)n2)c1 | -110% (active)
Cc1ccccc1OCc1nc2c3cnn(-c4ccccc4F)c3ncn2n1 | 2.88% (inactive)
CCc1cc2c(-c3ccccc3)cc(=O)oc2c2c1OCN(Cc1ccc(C)cc1)C2 | 0.791% (inactive)
COc1cccc(CNC(=O)[C@@H]2CCCN2C(=O)[C@@H]2CCCN2C(=O)c2ccccc2)c1 | -2.63% (inactive)
O=C(N/C(=C\c1ccc(O)cc1)C(=O)N1CCCCC1)c1ccccc1 | -16.2% (inactive)
COc1ccccc1NC(=O)C1CCCN1S(=O)(=O)c1ccc(Cl)cc1 (centres undefined) | 0.0905% (inactive)
CCN(CC)S(=O)(=O)c1ccc(NC(=O)c2cccnc2Cl)c(NC(=O)c2cccnc2Cl)c1 | -100% (active)
COc1cc(CC(=O)Nc2nc(-c3ccc(F)c(F)c3)cs2)cc(OC)c1OC | -77.3% (active)
O=C(NC1CCCC1)N1CC(=O)N2[C@H](C1)[C@@H](c1ccc(Br)cc1)[C@@H]2CO | 13.9% (inactive)
CCC1(CC)NC(=O)N(CC(=O)OCC(=O)NC(=O)c2ccccc2)C1=O | -39.9% (inactive)
CC1CCN(c2ccc(S(=O)(=O)Nc3cc(C(=O)O)cc(C(=O)O)c3)cc2[N+](=O)[O-])CC1 | 31% (inactive)
CCOC(=O)c1c(SCC(=O)Nc2cccc(C)c2C)nc(=O)[nH]c1C | -0.768% (inactive)
COc1ccc(Cc2nc3ccc(C(=O)NCc4ccccc4C)cc3o2)cc1 | -89.9% (active)
CC1CCCCN1CCCNC(=O)Cn1ncc2c([nH]c3ccccc32)c1=O (centres undefined) | 25.9% (inactive) and 24.1% (inactive)
CCC1CCC2(CC1)NC(=O)N(CC(=O)Nc1ccc(OC)cc1)C2=O (centres undefined) | -8.02% (inactive)
COc1ccc(-c2nnc(SCC(=O)Nc3ccc(C(C)C)cc3)nc2-c2ccc(OC)c(OC)c2)cc1OC | 2% (inactive)
CC(=O)Nc1ccc(NC(=O)CCCNC(=O)c2ccc(Cl)cc2)cc1 | -21.3% (inactive)
COc1cccc(N2CCN(S(=O)(=O)c3cc(Br)cc4c3N(C(=O)C3CC3)CC4)CC2)c1 | 7.82% (inactive)
O=C(/C=C/c1ccccc1)N1CCN(Cc2cc(=O)n3nc(-c4ccccc4F)sc3n2)CC1 | 34.4% (inactive)
COc1cccc(NC(=O)COC(=O)c2ccc3ccccc3n2)c1 | 78.4% (inactive)
C=CCN(CC=C)S(=O)(=O)c1ccc(C(=O)Nc2sc3c(c2C(N)=O)CCCCC3)cc1 | -93.4% (active)
COC(=O)c1ccc2nc(-c3ccc(OC)c(OC)c3)c(Cc3ccccc3)n2c1 | 33.9% (inactive)
CCOc1ccc(NC(=O)c2cc3c(=O)n(Cc4cccs4)ccc3nc2C)cc1 | -12.4% (inactive)

Compound | activity change, negative = inhibition
Cc1oc2ncnc(N3CCOCC3)c2c1C(=O)NCCc1ccccc1 | -27.7% (inactive)
CCN(CC)c1ccc2oc(=O)c(C)nc2c1 | -70.4% (active)
CCOc1ccc(C2C(C(=O)Nc3ccc(Cl)cc3)=C(C)Nc3nc(C(F)(F)F)nn32)cc1 (centres undefined) | -84.1% (active)
Cc1ccc(S(=O)(=O)N2C[C@H]3n4c(=O)ccc(=O)n4C[C@H](OC(=O)NC4CCCC4)[C@@]3(O)C2)cc1 | -24.9% (inactive)
Cc1ccc(OCCSc2nc(C)c(Cc3ccccc3)c(=O)[nH]2)cc1 | -3.53% (inactive)
Cn1c(=O)c2c(SCC(=O)N3CCc4ccccc43)nc(-c3ccc(Cl)cc3)nc2n(C)c1=O | 17.9% (inactive)
CCN1CCN(c2cc(C)c3cc(NC(=O)c4cc(Cl)ccc4OC)ccc3n2)CC1 | -99.2% (active)
O=C(OCc1cc(=O)n2nc(C3CC3)sc2n1)c1ccccc1Cl | -5.87% (inactive)
N=c1ccccn1Cc1ccccc1 | -18.5% (inactive)
C/C(=N\Nc1ccc([N+](=O)[O-])cc1)c1ccc(-n2nncc2C(C)(C)C)cc1 | -14.8% (inactive)
NC1=NC(=O)C(Cc2cccc(Cl)c2)S1 (centres undefined) | 4.67% (inactive)
O=C(N/N=C/c1ccc([N+](=O)[O-])o1)c1cn(-c2ccccc2)nc1-c1ccc(F)cc1 | -65.8% (active)
NS(=O)(=O)c1ccc(CCNC(=O)CN2C(=O)c3ccccc3S2(=O)=O)cc1 | -13% (inactive)
OC[C@@H]1CN(Cc2cccs2)C[C@H](n2cnc3c(Nc4ccccc4)ncnc32)O1 | -28.3% (inactive)
COc1ccccc1C1CCN(C(=S)Nc2ccc(Br)cc2)CC1 | 2.47% (inactive)
CSc1ncnc2sc(C)c(C)c12 | -17.9% (inactive)
O=C(NNC(=O)c1ccccc1[N+](=O)[O-])Nc1ccccc1C(F)(F)F | -0.175% (inactive)
CC(=O)c1ccc(N2CCN(C3C(=O)c4ccccc4N3C(C)=O)CC2)cc1 (centres undefined) | 0% (inactive)
CN(C(=O)CC(NC(=O)c1ccccc1)(c1ccccc1)c1ccccc1)c1ccccc1 | -66.2% (active)
Cc1ccc(NC2=NC(c3ccccc3)n3c(nc(C)cc3=O)N2)cc1 (centres undefined) | -12% (inactive)
CCCCCn1c(CCCNC(=O)c2ccccc2OC)nc2ccccc21 | -34.7% (inactive)
Cc1ccc(/C=N/NC(=O)C(NC(=O)c2ccccc2)c2n[nH]c(=O)c3ccccc23)cc1 (centres undefined) | 19.8% (inactive)
CC(=O)N1c2ccccc2CC1C(=O)N1CCN(c2ccc(F)cc2)CC1 (centres undefined) | 16.1% (inactive)

Compound | activity change, negative = inhibition
Cc1cc(N2CCN(c3ccc(F)cc3)CC2)n2ncnc2n1 | -22.6% (inactive)
Cn1c(COc2ccccc2C(C)(C)C)nc2ccccc21 | -14.6% (inactive)
CC1CCCCN1S(=O)(=O)c1ccc(F)c(C(=O)Nc2ccccc2C(F)(F)F)c1 (centres undefined) | 11% (inactive)
COc1cc(C(=O)N2CCN(C(=O)COc3cccc(C)c3)CC2)cc(OC)c1OC | 28.1% (inactive)
Cc1ccccc1-c1nc2scc(CCNC(=O)C(=O)Nc3ccc(F)cc3F)n2n1 | 2.08% (inactive)
CN(C)CCNC(=O)c1ccc(Cl)c2cc3ccccc3nc12 | -98.5% (active)
CCC(=O)N1CCc2cc(S(=O)(=O)NC(C(=O)Nc3ccc(C(C)=O)cc3)C(C)C)ccc21 (centres undefined) | 7.35% (inactive)
COC(=O)c1c(C)oc2ccc(N(C(=O)Oc3ccccc3)S(=O)(=O)c3ccccc3)cc12 | -63.7% (active)
CC(C)(c1ccccc1)c1ccc(OCCN)cc1 | -107% (active)
O=C1CCCC2=C1C(c1cccs1)CC(=O)N2c1ccc(F)cc1 (centres undefined) | 18.4% (inactive)
Cc1nnc2n1N=C(c1ccc3c(c1)NC(=O)CO3)CS2 | 58.6% (inactive)
O=C(CSc1ncc(CO)n1Cc1ccc(Cl)cc1)NCc1ccc(F)cc1 | 0.963% (inactive)
COC(=O)c1cc2n(n1)CCCNC2=O | 14.4% (inactive)
O=C(CCn1c(=O)c2ccccc2n(Cc2ccc(Cl)cc2)c1=O)NCc1ccc2c(c1)OCO2 | 10.1% (inactive)
COc1ccc(C)cc1N(C)C(=O)c1c(C)oc2ncnc(N3CCOCC3)c12 | -37.3% (inactive)
CCOc1ccc(NS(=O)(=O)c2ccc(Cl)c(C(=O)N(C)Cc3cccnc3)c2)cc1 | -5.24% (inactive)
CCc1cccc(NC(=O)CN(c2ccc(C)c(C)c2)S(=O)(=O)c2ccsc2C(=O)OC)c1 | 7.64% (inactive)
c1ccc2sc(SNC3CCCCC3)nc2c1 | 15% (inactive)
CCc1nccn1S(=O)(=O)c1cc(Br)ccc1Br | 3.85% (inactive)
CCc1ccccc1N1CC(c2nc3ccccc3n2CCCCOc2ccccc2)CC1=O (centres undefined) | -4.32% (inactive)
CC(C)C(C)(C#N)NC(=O)CSc1nncn1-c1ccccc1 (centres undefined) | -23% (inactive)
CCC1(C)CC(=O)c2c(ccc3oc(C(=O)Nc4ccc(C(C)=O)cc4)c(C)c23)O1 (centres undefined) | -8.87% (inactive)
O=C(COC(=O)Cc1ccccc1F)NCCc1ccccc1 | 106% (inactive)

Compound | activity change, negative = inhibition
CCOC(=O)c1ccc(NC(=O)CCS(=O)(=O)c2ccc3c(c2)oc(=O)n3C)cc1 | 0.775% (inactive)
COc1ccccc1C(=O)Nn1c(-c2cccs2)nc2ccccc2c1=O | -71.7% (active)
COc1ccc(/C=N/n2c(C)cc(C)cc2=O)cc1 | -24.9% (inactive)
CCCCCCCCN1C(=O)[C@H](CC(=O)NCc2cccc3ccccc23)C[C@@]2(C(=O)OC)CCCCC=C12 | 11.4% (inactive)
COc1cccc(CNS(=O)(=O)c2ccc3c(c2)CC(C)N3C(=O)C2CCC2)c1 (centres undefined) | -33.4% (inactive) and -60.7% (active)
Cc1cccc(Nc2nc(C)nc(N)c2S(=O)(=O)c2ccccc2)c1 | 0.44% (inactive)
CCn1ccnc1CN(C)C(=O)c1cc(COc2ccc(Cl)cc2OC)on1 | 1.37% (inactive)
Cc1cc(NC(=O)C(C)SCC(=O)Nc2ccccc2N2CCCCC2)no1 (centres undefined) | -18.8% (inactive)
COc1ccc2ncc3c(-c4ccc(C)c(C)c4)nn(CC(=O)NC4CCCC4)c3c2c1 | 14.2% (inactive)
CCC(=O)Nc1cccc(C(=O)OCc2cc(=O)n3nc(CC)sc3n2)c1 | -14.2% (inactive)
CNS(=O)(=O)c1ccc(C(=O)NCC(=O)NCCc2ccc3c(c2)OCCO3)cc1 | -5.01% (inactive)
Cc1cc(C)c(NC(=O)c2cc3sc(Cl)cc3n2C)c(C)c1 | -0.202% (inactive)
COc1ccc(Cn2ccn(CC(=O)Nc3cc(C)ccc3C)c(=O)c2=O)cc1 | 15.8% (inactive)
CC(C)NC(=O)Nc1cccc2c1O[C@@H](CN(C)S(=O)(=O)c1ccc(F)cc1)[C@@H](C)CN([C@H](C)CO)C2=O | 7.5% (inactive)
Cc1ccc(C2NC(C(=O)O)CS2)cc1 (centres undefined) | -64.5% (active)
Cc1nc2ccn(Cc3cccnc3)c(=O)c2cc1C(=O)N1CCN(c2ccccc2F)CC1 | 10.9% (inactive)
OCCC1CN(Cc2ccc3nsnc3c2)CCN1C1CCCC1 (centres undefined) | -14.5% (inactive)
O=C(NCc1ccccc1)C1CCN(S(=O)(=O)c2ccc3[nH]c(=O)ccc3c2)CC1 | 23% (inactive)
COc1ccc(N2CCN(S(=O)(=O)CCNC(=O)C(c3ccccc3)c3ccccc3)CC2)cc1 | 1.25% (inactive)
CC(=O)c1cccc(OCC(=O)OCC(=O)Nc2cc(S(=O)(=O)N3CCCCC3)ccc2C)c1 | 9.96% (inactive)
